Laboratory results taken from PubChem BioAssay (NCI).
The panel holds about 79,000 compounds, 15% with a hit somewhere; the sample as a whole holds those more often. Unmarked numbers belong to inactive results. Activity calls are given as the source filed them. Cut-off read from the data, not from the text of the source: active = growth inhibition above about 70%; inactive = the rest.

Legend:
[1] = NCI Yeast Anticancer Drug Screen. Data for the rad50 strain (AID 155);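 note: 0% = growth of vehicle-only cultures of the same strain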; conditions: S. cerevisiae rad50 strain growth inhibition, active compounds read high
Procedure, shortened: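 Growth of the mutant yeast was measured after compound exposure and referenced to vehicle-treated cultures.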

[2] = NCI Yeast Anticancer Drug Screen. Data for the mec2-1 strain (AID 157); conditions: S. cerevisiae mec2-1 strain, active compounds read high
Procedure, shortened: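 Test agents were screened against the mec2-1 yeast strain, with defined DNA repair or cell cycle alteration. Growth was scored as inhibition against vehicle-only controls.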

[3] = NCI Yeast Anticancer Drug Screen. Data for the sgs1 mgt1 strain (AID 161);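 note: 0% = growth of cultures given vehicle only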; conditions: S. cerevisiae sgs1 mgt1 strain, active compounds read high
Procedure, shortened: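 Test agents were incubated with a DNA-repair-mutant yeast strain. Growth was then read and compared against vehicle-treated controls.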

[4] = NCI Yeast Anticancer Drug Screen. Data for the cln2 rad14 strain (AID 165);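 note: 0% = growth equal to vehicle treated cultures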; conditions: S. cerevisiae cln2 rad14 strain, active compounds read high
Procedure, shortened: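 Growth of compound-exposed yeast (cln2 rad14 genotype) measured and expressed as inhibition relative to vehicle.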

[5] = NCI Yeast Anticancer Drug Screen. Data for the bub3 strain (AID 167); conditions: S. cerevisiae bub3 mutant strain, active compounds read high
Procedure, shortened: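 Whole-cell yeast assay. The mutant strain was incubated with compounds, and growth inhibition was determined by comparison with vehicle-treated cells.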

[6] = NCI Yeast Anticancer Drug Screen. Data for the mlh1 rad18 strain (AID 175); conditions: S. cerevisiae mlh1 rad18 strain growth inhibition, active compounds read high
Procedure, shortened: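 In this whole-cell yeast screen, a strain with altered DNA damage repair is challenged with compound, and its growth is measured against matched vehicle-treated controls.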

[7] = at 5.0 µM (retest, dose inferred, filed as 0.5)
[8] = at 50.0 µM (retest, dose inferred, filed as 5.0)

| SMILES | growth inhibition [1, 7] | growth inhibition [1, 8] | growth inhibition ([1]; at 50.0 µM) | growth inhibition [2, 7] | growth inhibition [2, 8] | growth inhibition ([2]; at 50.0 µM) | growth inhibition [3, 7] | growth inhibition [3, 8] | growth inhibition ([3]; at 50.0 µM) | growth inhibition [4, 7] | growth inhibition [4, 8] | growth inhibition ([4]; at 50.0 µM) | growth inhibition [5, 7] | growth inhibition [5, 8] | growth inhibition ([5]; at 50.0 µM) | growth inhibition [6, 7] | growth inhibition [6, 8] | growth inhibition ([6]; at 50.0 µM) |
| --- | --- | --- | --- | --- | --- | --- | --- | --- | --- | --- | --- | --- | --- | --- | --- | --- | --- | --- |
| Cc1cccc2c1Oc1ccccc1C2N1C(=O)/C(=C/c2cccs2)SC1=S (configuration not stated) | 1% | 12% | 51.8% | -23% | 37% | 53.8% | -6% | 28% | 88% (active) | -11% | 1% | 72.2% (active) | -8% | -4% | 26.4% | 2% | 45% | 42.4% |
| CC(C)=CCC/C(=C/CC/C(C)=C/CCc1ccoc1)C(=O)O | -5% | 20% | 72.8% (active) | 3% | 26% | 44.1% | -9% | 41% | 59.4% | 17% | 73% (active) | 42.7% | -9% | 64% | 53% | 2% | 35% | 62.3% |
| CC(=O)OCCc1ccc(CCc2ccccc2)cc1 | 13% | 47% | 40.3% | 1% | 4% | 18.6% | 6% | 28% | 18.6% | 4% | -6% | -31.6% | 8% | 45% | 67.7% | 6% | -4% | 62.6% |
| CCOc1ccc2nc3cc(Cl)ccc3[n+](C)c2c1 | 20% | 79% (active) | 85.2% (active) | 14% | 87% (active) | 87.3% (active) | 15% | 87% (active) | 82.8% (active) | 10% | 74% (active) | 72.7% (active) | 32% | 88% (active) | 83.9% (active) | 15% | 81% (active) | 86.7% (active) |
| CCCCCCCCCCOC(=O)Nc1ccc(C)c(NC(=O)OCCCCCCCCCC)c1 | 0% | 1% | 27.4% | 1% | -3% | 13.4% | 3% | -13% | 16.8% | 2% | -13% | 23.1% | 0% | -1% | 55.2% | -1% | -3% | 24.6% |
| O=C(O)C(Br)C(Br)C(=O)Nc1ccc(Cl)c(Cl)c1 (configuration not stated) | 91% (active) | 99% (active) | 96.3% (active) | 52% | 99% (active) | 98.1% (active) | 85% (active) | 99% (active) | 96.8% (active) | 25% | 99% (active) | 84.7% (active) | 96% (active) | 100% (active) | 98.8% (active) | 48% | 99% (active) | 96% (active) |
| COC(=O)CSc1nc2[nH]c(SC)c(C(N)=O)c2c(=O)n1-c1ccccc1 | -2% | -4% | 2.35% | -2% | -22% | 29.4% | 3% | -7% | 7.25% | -5% | 3% | 46.2% | 18% | 21% | 7.8% | -14% | -19% | 9.8% |
| Cc1ccc(Oc2ccc(C(=O)C(CN(C)C)CN(C)C)cc2)cc1 | 93% (active) | 98% (active) | 92.1% (active) | 93% (active) | 96% (active) | 98% (active) | 95% (active) | 98% (active) | 51.4% | 75% (active) | 95% (active) | 95.6% (active) | 91% (active) | 96% (active) | 96.2% (active) | 96% (active) | 96% (active) | 97.1% (active) |
| O=C1c2ccccc2C(=O)c2c1ccc(C(=O)O)c2-c1ccc2ccccc2c1 | 5% | 97% (active) | 97.3% (active) | 26% | 98% (active) | 97.8% (active) | 11% | 98% (active) | 97.5% (active) | 13% | 96% (active) | 97.3% (active) | -3% | 98% (active) | 96.2% (active) | 8% | 98% (active) | 97.2% (active) |
| CC(=O)Nc1ccc2c(c1)C(S)c1ccccc1-2 (configuration not stated) | -5% | 32% | 52% | 9% | 27% | 31.7% | 2% | 53% | 46.6% | -70% | 18% | 33.2% | -1% | -60% | 49.4% | -2% | 71% (active) | 37.2% |
| CN(C)c1ccc(C=Nc2ccc(OCCCCCCCCCCC(=O)O)cc2)cc1 | 100% (active) | 100% (active) | 82.5% (active) | 100% (active) | 99% (active) | 59.9% | 77% (active) | 86% (active) | 76.7% (active) | 77% (active) | 92% (active) | 75% (active) | 73% (active) | 84% (active) | 84.5% (active) | 100% (active) | 100% (active) | 71.5% (active) |
| CCOC1(c2ccccc2)c2ccccc2S(=O)(=O)N1C (configuration not stated) | -3% | 4% | 11.1% | -4% | 16% | 0.95% | 14% | 33% | 11.2% | 6% | 12% | 56.9% | 1% | 10% | 40.8% | 18% | 11% | 9% |
| CSc1c(C)n([O-])c2cc(Cl)c(Cl)cc2[n+]1=O | 20% | 94% (active) | 79.8% (active) | 14% | 93% (active) | 86% (active) | 24% | 99% (active) | 85.4% (active) | 17% | 87% (active) | 64.4% | 24% | 96% (active) | 79.2% (active) | 23% | 97% (active) | 92.3% (active) |
| COC([C@@H](OC(=O)c1ccccc1)[C@H](OC(=O)c1ccccc1)C(O)COC(=O)c1ccccc1)n1cc(C)c(=O)[nH]c1=O (some centres not stated) | -8% | 26% | 17.1% | -8% | 18% | 49.5% | 4% | 33% | 65.5% | 8% | 57% | 53.5% | -19% | 28% | 71.8% (active) | -3% | 69% | 67.3% |
| COc1c2c3c(ccnc3c3ccccc13)C(=O)N2C | 29% | 84% (active) | 83% (active) | 15% | 72% (active) | 71.3% (active) | 19% | 75% (active) | 77.7% (active) | -3% | 52% | 61% | 0% | 72% (active) | 75.6% (active) | 17% | 76% (active) | 75% (active) |
| CCCCCCCC[N+](C)(C)Cc1ccc(C[N+](C)(C)CCCCCCCC)cc1 | 1% | 24% | 8.75% | 15% | 26% | 7.5% | 3% | 34% | 1.05% | 0% | 18% | 24.9% | 2% | 16% | 8.35% | 0% | 33% | 86% (active) |
| [Fe+2].c1cc[cH-]c1.c1ccc(-c2ccc[cH-]2)cc1 | -4% | 29% | 7.6% | -2% | 32% | 23.3% | -6% | 47% | -9.4% | 1% | 16% | 16.9% | 0% | 41% | 74.7% (active) | 1% | 24% | 19% |
| CCCCCCCCCCCC#CCCCCC(=O)O | 87% (active) | 94% (active) | 56.8% | 95% (active) | 97% (active) | 62.5% | 93% (active) | 96% (active) | 83.7% (active) | 27% | 91% (active) | 61% | 96% (active) | 95% (active) | 67.7% | 96% (active) | 95% (active) | 60% |
| CC(O)(CO)CC(C)(O)CO (configuration not stated) | -2% | -10% | 12.9% | 3% | -6% | -7.2% | -1% | -9% | 1.8% | -2% | -14% | 77% (active) | 2% | -1% | -1.05% | 1% | -11% | -7.45% |
